Results on 5 molecules are retold here after PubChem BioAssay.

Assay [1] relates to Wnt5a (protein binding on small-molecule microarray). In words: small molecules binding Wnt5a protein – biophysical, small-molecule microarray, 635/667 nm fluorescence, primary screen (AID 1142).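 Further: fluorescence read at 667 nm with signal to noise per printed feature.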 Particulars: 635 nm fluorescence, higher = more signal.
A short description of assay [2]: ATP-based viability of Huh7 replicon cells – cell-based, CellTiter-Glo luminescence, basal, 48 h, cytotoxicity control for HCV replication inhibitor project, primary screen (AID 1143).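 Further: Huh7 hepatoma cells carrying a hepatitis C replication reporter with no stimulus; test concentration not given here.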 Particulars: higher = more signal, called active from +8 up or from −8 down. (In general: A replicon is a self-replicating genome or part of one, used to study replication in cells.)

A short description of assay [3]: basal CRE-LacZ reporter activity in PC12 – cell-based, unstimulated, primary screen (AID 1145). Particulars: no forskolin, luminescence, 4.5 h, higher = more signal, called active from +8 up or from −8 down.
Assay [4] in a line: forskolin-driven CRE-LacZ activity in PC12 – cell-based, CRE-LacZ reporter, forskolin-stimulated, primary screen (AID 1146).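 Further: PC12 cells with 6xCRE LacZ reporter stimulated by forskolin 10 µM; beta-galactosidase reporter signal reflecting CREB driven transcription.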 Conditions: luminescence, 4.5 h, higher = more signal, called active from +8 up or from −8 down.
Assay [5] deals with Streptavidin (Streptomyces avidinii) (UniProt P22629). The assay is described as follows: compounds binding control protein streptavidin – biophysical, small-molecule microarray, 635/667 nm fluorescence, artefact control for SMM compound annotation, primary screen (AID 1147).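 Further: signal reflects streptavidin binding to arrayed compounds as a control protein.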 Conditions: higher = more signal.
Assay [6] is described as follows: probe aInhba binding on compound microarray – biochemical, small-molecule microarray, 635/667 nm fluorescence, primary screen (AID 1148).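 Further: score merges 667nm spot fluorescence with signal-to-noise for antibody binding to printed compounds.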 Particulars: higher = more signal.
Assay [7] addresses Torsin-1A (Homo sapiens) (UniProt O14656). In words: TOR1A wild-type binding on microarray – cell lysate, small-molecule microarray, lysate, 635/667 nm, primary screen (AID 1149). Conditions: COS7 hTOR1A-WT lysate, 635 nm fluorescence, higher = more signal.
For assay [8] the target is unchanged. The assay is described as follows: torsin A mutant lysate binding on microarrays – cell lysate, small-molecule microarray, COS7 lysate, 635/667 nm fluorescence, primary screen (AID 1150).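 Further: score pools 667 nm emission and signal to noise measuring lysate protein binding.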 Particulars: COS7 hTOR1A mutant lysate, 635 nm fluorescence, higher = more signal.
Assay [9] has as its system Sonic hedgehog protein (Shh). The assay is described as follows: Sonic hedgehog microarray binding compounds – biochemical, small-molecule microarray, 635/667 nm fluorescence, primary screen (AID 1151).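 Further: Shh protein binding to compounds spotted on small-molecule microarray slides; score combines spot fluorescence intensity with signal-to-noise across triplicate slides.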 Conditions: 635 nm fluorescence, higher = more signal.
Assay [10] in a line: optical density shifts of acrAB sulA E. coli – strain DRC41, OD650, 48 h, E. coli filamentation inducer project, primary screen (AID 1152).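 Further: E. coli MC1000 strain DRC41 lacking acrAB efflux pump and sulA.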 Conditions: higher = more signal, called active from +8 up or from −8 down.
Assay [11] is described as follows: probe aLefty1 binding on compound microarray – biochemical, small-molecule microarray, 635/667 nm fluorescence, primary screen (AID 1153).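 Further: score merges spot fluorescence with signal-to-noise ratio from the scanned slide images.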 Conditions: higher = more signal.
Assay [12] is described as follows: plasmodial surface anion channel blockers, osmotic lysis – cell-based, P. falciparum Indochina, OD700, 1 h, primary screen (AID 1154). Conditions: P. falciparum Indochina infected RBC osmotic lysis, higher = more signal, called active from +8 up or from −8 down.
Assay [13] in a line: plasmodial surface anion channel blockers, osmotic lysis – cell-based, P. falciparum Indochina, OD700, 2 h, primary screen (AID 1155).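 Further: lysis reports solute entry through the parasite surface anion channel PSAC.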 Conditions: P. falciparum Indochina infected erythrocytes, higher = more signal, called active from +8 up or from −8 down.
Assay [14] can be described thus: changes in parasitized red cell lysis, either direction – P. falciparum Indochina, OD700, 3 h, PSAC antagonist project, primary screen (AID 1156). Particulars: P. falciparum-infected erythrocytes, osmotic lysis, higher = more signal, called active from +8 up or from −8 down.
The nature of assay [15]: plasmodial surface anion channel blockers, osmotic lysis – cell-based, P. falciparum Indochina, OD700, 18 h, primary screen (AID 1157). Conditions: P. falciparum Indochina infected erythrocytes, osmotic lysis OD700, 18 h; higher = more signal, called active from +8 up or from −8 down.
A short description of assay [16]: S6 kinase pathway phospho-S6 level changes – cell-based, A549, cytoblot, luminescence, serum-stimulated, primary screen (AID 1158).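 Further: serum-stimulated A549 lung adenocarcinoma cells; signal is phosphorylated S6 detected by cytoblot immunostaining with HRP secondary.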 Particulars: 5 h, higher = more signal.
The target of assay [17] is NADPH oxidase 2 (Homo sapiens) (UniProt P04839). In words: compounds shifting NOX2 Amplex Red fluorescence – cell-based, HEK293-NOX2, PMA-stimulated, NOX inhibitor project, primary screen (AID 1159). Further: test concentration not given here. Particulars: 45 min, higher = more signal, called active from +8 up or from −8 down.
The target of assay [18] is NADPH oxidase 4 (Homo sapiens) (UniProt Q9NPH5). The assay is described as follows: compounds shifting NOX4 Amplex Red fluorescence – cell-based, HEK293-NOX4, tetracycline-induced, NOX inhibitor project, primary screen (AID 1160). Conditions: HEK293-NOX4, Amplex Red H2O2 fluorescence, 45 min; higher = more signal, called active from +8 up or from −8 down.
Assay [19] concerns the target NADPH oxidase 5 (Homo sapiens) (UniProt Q96PH1). In words: compounds shifting NOX5 Amplex Red fluorescence – cell-based, HEK293-NOX5, NOX inhibitor project, primary screen (AID 1161). Particulars: HEK293-NOX5, ionomycin, 45 min, higher = more signal.

Activity calls are given as the source filed them.

Sequence of Torsin-1A (Homo sapiens) (O14656 whole entry, looked up): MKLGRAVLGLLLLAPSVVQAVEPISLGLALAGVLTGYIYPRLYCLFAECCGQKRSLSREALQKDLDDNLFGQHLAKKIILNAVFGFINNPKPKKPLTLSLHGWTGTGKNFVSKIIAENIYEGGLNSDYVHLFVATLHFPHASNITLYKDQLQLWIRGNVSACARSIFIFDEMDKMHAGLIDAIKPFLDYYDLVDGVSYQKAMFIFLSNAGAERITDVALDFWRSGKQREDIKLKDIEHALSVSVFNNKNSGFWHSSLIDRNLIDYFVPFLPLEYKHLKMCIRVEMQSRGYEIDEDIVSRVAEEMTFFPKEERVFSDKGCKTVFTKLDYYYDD
Sequence of NADPH oxidase 5 (Homo sapiens) (Q96PH1 whole entry, looked up): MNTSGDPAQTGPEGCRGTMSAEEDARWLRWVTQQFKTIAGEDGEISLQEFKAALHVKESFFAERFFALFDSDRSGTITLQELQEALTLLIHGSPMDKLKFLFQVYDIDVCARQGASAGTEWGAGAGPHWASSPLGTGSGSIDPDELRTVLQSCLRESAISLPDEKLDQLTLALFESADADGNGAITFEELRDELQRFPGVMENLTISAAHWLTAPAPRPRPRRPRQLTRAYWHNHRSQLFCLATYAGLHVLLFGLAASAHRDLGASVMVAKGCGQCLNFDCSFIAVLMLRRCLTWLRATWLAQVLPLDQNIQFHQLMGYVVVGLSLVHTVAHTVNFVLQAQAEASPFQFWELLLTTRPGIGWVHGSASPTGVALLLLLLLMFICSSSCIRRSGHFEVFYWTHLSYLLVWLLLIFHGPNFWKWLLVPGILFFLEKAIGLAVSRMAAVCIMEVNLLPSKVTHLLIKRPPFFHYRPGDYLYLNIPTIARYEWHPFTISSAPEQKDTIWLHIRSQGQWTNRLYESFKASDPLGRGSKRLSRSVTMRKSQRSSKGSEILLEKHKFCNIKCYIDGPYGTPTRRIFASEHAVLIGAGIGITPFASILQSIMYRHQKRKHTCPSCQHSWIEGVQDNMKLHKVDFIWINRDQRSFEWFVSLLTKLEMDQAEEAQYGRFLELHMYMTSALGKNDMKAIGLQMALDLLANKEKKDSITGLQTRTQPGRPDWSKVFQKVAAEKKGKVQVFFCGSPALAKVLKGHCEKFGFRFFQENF
Sequence of NADPH oxidase 4 (Homo sapiens) (Q9NPH5 whole entry, looked up): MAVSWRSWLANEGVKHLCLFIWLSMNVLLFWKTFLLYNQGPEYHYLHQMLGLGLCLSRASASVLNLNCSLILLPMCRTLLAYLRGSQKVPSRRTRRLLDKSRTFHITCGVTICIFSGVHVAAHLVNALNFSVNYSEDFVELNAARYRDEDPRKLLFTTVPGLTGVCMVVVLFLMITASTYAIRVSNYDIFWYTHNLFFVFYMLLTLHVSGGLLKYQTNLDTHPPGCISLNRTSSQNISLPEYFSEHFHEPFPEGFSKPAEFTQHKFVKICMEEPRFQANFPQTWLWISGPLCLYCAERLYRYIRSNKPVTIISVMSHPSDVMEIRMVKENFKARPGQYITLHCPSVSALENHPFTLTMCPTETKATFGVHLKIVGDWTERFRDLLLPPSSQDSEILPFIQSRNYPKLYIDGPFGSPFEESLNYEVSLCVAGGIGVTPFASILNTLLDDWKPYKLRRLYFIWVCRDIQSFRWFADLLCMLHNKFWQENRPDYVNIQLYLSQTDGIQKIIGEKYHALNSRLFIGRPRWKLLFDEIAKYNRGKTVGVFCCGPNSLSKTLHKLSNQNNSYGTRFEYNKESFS
Sequence of NADPH oxidase 2 (Homo sapiens) (P04839 whole entry, looked up): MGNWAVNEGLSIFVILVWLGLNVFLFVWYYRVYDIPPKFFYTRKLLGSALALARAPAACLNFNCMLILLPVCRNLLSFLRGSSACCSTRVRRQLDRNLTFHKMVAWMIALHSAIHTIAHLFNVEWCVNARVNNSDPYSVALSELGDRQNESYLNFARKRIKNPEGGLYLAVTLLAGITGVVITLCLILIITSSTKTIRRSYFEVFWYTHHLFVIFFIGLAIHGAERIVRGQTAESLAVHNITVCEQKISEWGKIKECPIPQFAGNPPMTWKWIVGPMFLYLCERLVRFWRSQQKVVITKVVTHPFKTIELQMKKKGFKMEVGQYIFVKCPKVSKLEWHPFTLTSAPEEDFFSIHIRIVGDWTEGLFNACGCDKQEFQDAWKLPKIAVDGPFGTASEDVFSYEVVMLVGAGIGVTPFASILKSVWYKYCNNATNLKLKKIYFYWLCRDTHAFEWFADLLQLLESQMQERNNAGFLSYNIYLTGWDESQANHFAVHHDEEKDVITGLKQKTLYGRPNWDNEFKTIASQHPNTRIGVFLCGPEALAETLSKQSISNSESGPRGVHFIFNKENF
Sequence of Streptavidin (Streptomyces avidinii) (P22629 whole entry, looked up): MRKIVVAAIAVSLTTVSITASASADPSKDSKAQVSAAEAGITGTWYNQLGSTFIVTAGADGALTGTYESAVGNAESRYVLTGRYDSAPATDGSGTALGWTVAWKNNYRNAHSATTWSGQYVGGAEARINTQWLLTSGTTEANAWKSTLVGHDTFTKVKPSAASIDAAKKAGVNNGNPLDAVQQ

In the case of `CC(C)[Si](OCCCNS(=O)(=O)c1ccc(Br)cc1)(C(C)C)C(C)C`, the composite z-score in assay [1] stood at 0.0488; in assay [5], 0.623; in [6], 0.0161; in assay [7] it was 0.923; in assay [8] it was 0.31; in assay [9], 0.72. Also, in assay [11], the composite z-score is -0.0236. In addition, the z-score is -5.53 (inactive) in assay [2]; -0.752 (inactive) in assay [3]; -0.4 (inactive) in assay [4]; 3.27 (inactive) in assay [10]; 0.869 (inactive) in assay [12]; 0.0808 (inactive) in assay [13]. The z-score in assay [14] was -3.37 (inactive); in assay [15] it was -0.442 (inactive); in [16], 4.17; in assay [17], 1.84 (inactive); in assay [18], -0.843 (inactive); in assay [19], -3.06.

For `C=CCC(OC(C)=O)[C@@H]1[C@@H](N(Cc2ccc(-c3ccccc3)cc2)C(=O)c2ccc(C)cc2)c2cc(OCCCO)ccc2N1C(=O)c1ccc(-c2ccccc2)cc1` (stereo not given in full), the composite z-score in assay [1] was 0.504; in assay [5] it was 0.0598; in assay [6] it was 0.0884; in assay [7] it was -0.0824; in assay [8], 0.119; in assay [9], 0.0223. This molecule displayed a composite z-score in assay [11] of -0.0583. Also, the z-score in [2] was -1.62 (inactive); in assay [3] it was 1.73 (inactive); in assay [4], -0.782 (inactive); in assay [10], 2.2 (inactive); in assay [12], 0.267 (inactive); in [13], -0.576 (inactive). Besides, the z-score in assay [14] was -1.07 (inactive); in assay [15] it was -0.888 (inactive); in [16], 1.05; in assay [17], -0.366 (inactive); in [18], 0.639 (inactive); in [19], 1.05.

On to `CCCC[C@H]1OB(O)C[C@H]2C1=C(COC)C[C@H]1C(=O)N(Cc3ccccc3)C(=O)[C@H]12`, for which the composite z-score in assay [1] was 0.192; in assay [5] it was -0.098; in assay [6] it was 0.124; in assay [7], -0.0377; in assay [8], 0.37; in assay [9], 0.329. This molecule also yielded a composite z-score in assay [11] of -0.0969. In addition, the z-score was -0.273 (inactive) in [2]; 0.307 (inactive) in assay [3]; -1.76 (inactive) in [4]; 2.78 (inactive) in [10]; 1.14 (inactive) in assay [12]; -1.1 (inactive) in assay [13]. Further, the z-score is 0.223 (inactive) in [14]; -2 (inactive) in [15]; 0.932 in [16]; 0.034 (inactive) in assay [17]; 0.811 (inactive) in [18]; 1.37 in assay [19].

`C=CC[C@]1(C(N)=O)N=C(c2ccc(OCCCO)cc2)O[C@H]1c1ccccc1CN=[N+]=[N-]`: the composite z-score in assay [1] is 0.151; in [5], 1.42; in [6], -0.0093; in [7] it was 1.69; in [8] it was 0.96; in assay [9], -0.373. The composite z-score in assay [11] is -0.007. The z-score was -4.28 (inactive) in assay [2]; 1.54 (inactive) in [3]; -1.31 (inactive) in assay [4]; 2.19 (inactive) in assay [10]; 23.9 (active) in [12]; 6.58 (inactive) in [13]. For the same molecule, the z-score in assay [14] was -0.294 (inactive); in assay [15] it was 0.837 (inactive); in assay [16], 1.73; in assay [17] it was -2.02 (inactive); in assay [18], -0.202 (inactive); in assay [19] it was 0.568.

With `Cc1ccc(S[C@]2(C(=O)NCCN3CCOCC3)CC(=O)N(C3Cc4ccccc4C3)[C@@H]2c2ccc(CO)cc2I)cc1`, the composite z-score in [1] is -0.149; in assay [5] it was -0.658; in assay [6] it was 0.0756; in assay [7], -0.434; in assay [8] it was -0.131; in assay [9], -0.678. Besides, the composite z-score in assay [11] is 0.392. Further, the z-score is -2.98 (inactive) in assay [2]; 0.531 (inactive) in assay [3]; 0.174 (inactive) in assay [4]; 1.86 (inactive) in [10]; 6.65 (inactive) in assay [12]; -0.0443 (inactive) in assay [13]. Besides, the z-score was 0.591 (inactive) in assay [14]; -0.926 (inactive) in assay [15]; 1.22 in [16]; 2.05 (inactive) in [17]; -1.59 (inactive) in assay [18]; 1.33 in assay [19].
